Data taken from PubChem BioAssay.
Activity calls are given as the source filed them. No rule for the calls is given here.

What follows are molecules tested against Pantothenate synthetase (Mycobacterium tuberculosis (strain ATCC 25618 / H37Rv)) (UniProt P9WIL5) (assay: Coupled enzyme confirmation of inhibitors against recombinant Mtb PanC (AID 375;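 also: 0% = full reaction with vehicle and 100% = no enzyme background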)). Details: coupled enzyme assay; at 10 µM, stronger effect = higher value.
Pantothenate synthetase (Mycobacterium tuberculosis (strain ATCC 25618 / H37Rv)), sequence (P9WIL5 whole entry, looked up): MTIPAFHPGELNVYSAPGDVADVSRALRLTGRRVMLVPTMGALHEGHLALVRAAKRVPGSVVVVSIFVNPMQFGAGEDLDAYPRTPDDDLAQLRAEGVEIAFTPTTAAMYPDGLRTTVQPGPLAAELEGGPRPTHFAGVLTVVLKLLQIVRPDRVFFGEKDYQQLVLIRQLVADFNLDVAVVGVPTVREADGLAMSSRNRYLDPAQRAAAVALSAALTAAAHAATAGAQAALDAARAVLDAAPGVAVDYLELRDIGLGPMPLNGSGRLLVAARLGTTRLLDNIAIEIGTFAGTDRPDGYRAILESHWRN

SMILES	inhibition
Cc1nc2c(o1)CCc1ccccc1C2O (stereo not drawn)	0% (inactive)
O=C(NCc1ccccn1)c1ccc2nc(-c3ccco3)c(-c3ccco3)nc2c1	1% (inactive)
CCNCc1cc2cc(C)ccc2[nH]c1=O	0% (inactive)
O=C1c2ccccc2NC(c2cccc(F)c2)N1Cc1ccco1 (stereo not drawn)	0% (inactive)
CCN(CC)CC(C)CNC(=O)CC(C(=O)N1CCc2ccccc21)n1ccnc1 (stereo not drawn)	2% (inactive)
O=C(Nc1nccs1)c1ccc(COc2ccccc2Br)o1	0% (inactive)
CCSc1nc2ccccc2n1CC(N)=O	4% (inactive)
O=C(NCc1cccnc1)c1ccc(Cl)c(Cl)c1	0% (inactive)
O=C(CN1CCC(O)(c2ccc3c(c2)OCO3)CC1)OC1CCCCC1	0% (inactive)
CN(CC(=O)O)S(=O)(=O)c1cc(Cl)ccc1Cl	1% (inactive)
O=C(CCCOc1ccccc1)N1CCN(c2ccccn2)CC1	3% (inactive)
COC(=O)CN(Cc1ccco1)S(=O)(=O)c1ccccc1	1% (inactive)
CCOC(=O)N1CCN(C(=O)c2ccc(CS(=O)(=O)c3c(Cl)cccc3Cl)o2)CC1	0% (inactive)
CC(C)COC(=O)C1[C@H]2C(=O)N(Cc3cccs3)C[C@]23C=C[C@H]1O3 (stereo partly drawn)	1% (inactive)
CC1CC(=O)c2cnc(NCC3CCCO3)nc2C1 (stereo not drawn)	3% (inactive)
Nc1nc2c(ncn2COCCO)c(=O)[nH]1	0% (inactive)
Cn1c(=O)c2c(nc(NCCCO)n2C/C=C/c2ccccc2)n(C)c1=O	4% (inactive)
CCOC(=O)N1CCN(c2cc(=O)n(-c3ccc(OCC)cc3)c(=O)[nH]2)CC1	5% (inactive)
O=C(OCC#CCSc1nc2ccccc2s1)c1ccco1	3% (inactive)
COC(=O)C1=C(C)NC(C)=C(C(=O)OC)C1C(=O)OC1CCCCC1=O (stereo not drawn)	0% (inactive)
CCOC(=O)Cc1nnc2c(Nc3ccccc3F)nc3nonc3n12	7% (inactive)
Cc1cc(=O)[nH]c(S/C=C/c2ccccc2)n1	0% (inactive)
O=C(NC1CCCC1)c1ccc(S(=O)(=O)N2CCCC2)cc1	0% (inactive)
